# The list is not random: actives were taken first. Their share in the collection is about 1.5%.
# TLR9-MyD88 inh = inhibitors of TLR9-MyD88 association in cells, primary screen, cell-based, CHO, BLA complementation, fluorescence; CCF4 FRET ratio; inhibition, % at 4.98 µM; hit rate 0.21% among 340,000; AID 504734, 2011;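 active means inhibition above the mean over all tested compounds plus 3 SD, cut at about 21% in these data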;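 further: 0% = DMSO only wells and 100% = clavulanate BLA inhibitor control wells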
# B2AR ag = beta2AR agonists driving receptor internalization, primary screen, cell-based, FAP fluorogen, flow cytometry | AID 504454, 2011 | response, % (no concentration beside the values) | hit rate 0.43% among 340,000 | Am2.2-beta2AR cells;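 active means response above a set limit, near 3 SD of response in nonfluorescent compounds, cut at about 42% in these data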
# TLR4 MyD88 comp = inhibitors of TLR4-MyD88 association in cells, primary screen, cell-based, HeLa CL3-4, BLA complementation, FRET ratio. HeLa CL3-4 TLR4/MyD88 BLA complementation. inhibition, % at 8.4 µM. hit rate 0.18% among 200,000; in the data active means inhibition above about 25%;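 further: 0% = vehicle and 100% = reference inhibitor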
# NTR1 agonist = agonists of human NTR1, primary screen, imaging, U2OS cells, beta-arrestin-GFP, high content; hit rate 0.17% among 330,000; Neurotensin receptor type 1 (Homo sapiens), P30989; activation, % at 20 µM; NTR1-U2OS beta-arrestin-GFP spot imaging, agonist mode; AID 493036, 2011;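 active means activation at or above 40% of the spot to cytoplasm intensity ratio, with at least 20 cells analyzed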;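 further: 0% = DMSO without peptide and 100% = 100 nM NTR1 peptide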
# ABHD5-PLIN5 inh = ABHD5-PLIN5 interaction inhibitors, primary screen, cell lysate, split luciferase complementation, luminescence; inhibition, % at 4 µM; Perilipin-5 (Homo sapiens) + 1-acylglycerol-3-phosphate O-acyltransferase ABHD5 (Homo …; hit rate 0.78% among 360,000; Split G. princeps luciferase complementation, 4 h;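 active means inhibition above the mean inhibition across every tested compound plus 3 SD, cut at about 22% in these data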;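 further: 0% = DMSO only wells and the 100% control is not disclosed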
# Target sequence (Q00G26 whole entry, looked up): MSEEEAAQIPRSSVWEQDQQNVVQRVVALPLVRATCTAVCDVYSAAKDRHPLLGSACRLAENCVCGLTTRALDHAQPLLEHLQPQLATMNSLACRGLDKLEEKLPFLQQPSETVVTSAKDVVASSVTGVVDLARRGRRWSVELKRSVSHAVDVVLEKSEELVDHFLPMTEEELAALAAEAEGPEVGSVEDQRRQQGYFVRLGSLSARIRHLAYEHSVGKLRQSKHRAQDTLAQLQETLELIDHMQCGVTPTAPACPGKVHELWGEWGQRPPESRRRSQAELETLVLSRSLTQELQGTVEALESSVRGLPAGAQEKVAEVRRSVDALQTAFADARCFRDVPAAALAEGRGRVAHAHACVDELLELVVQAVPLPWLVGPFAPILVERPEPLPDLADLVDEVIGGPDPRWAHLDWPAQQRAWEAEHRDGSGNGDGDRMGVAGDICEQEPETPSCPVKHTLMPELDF
# Target sequence (Q8WTS1 whole entry, looked up): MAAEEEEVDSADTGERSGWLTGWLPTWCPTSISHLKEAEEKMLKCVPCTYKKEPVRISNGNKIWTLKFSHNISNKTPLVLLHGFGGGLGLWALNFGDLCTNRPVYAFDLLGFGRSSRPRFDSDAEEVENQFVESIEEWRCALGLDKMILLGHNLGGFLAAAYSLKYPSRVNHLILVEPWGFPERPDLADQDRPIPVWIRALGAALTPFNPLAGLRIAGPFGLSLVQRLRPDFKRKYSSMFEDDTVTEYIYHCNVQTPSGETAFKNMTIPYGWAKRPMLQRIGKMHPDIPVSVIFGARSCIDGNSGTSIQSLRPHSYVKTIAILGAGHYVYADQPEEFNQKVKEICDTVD
# NOD2 RIPK2 PPI = NOD2-RIPK2 binding disruptors in cells, primary screen, fluorescence, CHO cells, BLA complementation. inhibition, % at 4.98 µM. Receptor-interacting serine/threonine-protein kinase 2 (Homo sapiens), O43353. CCF4 ratio. hit rate 0.38% among 360,000; in the data active means inhibition above about 21%;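 further: 0% = vehicle only and 100% = reference blocker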
# B2AR ag CP1 = beta2AR agonists via receptor internalization, confirmation, cell-based, FAP fluorogen, flow cytometry, single point, cherry pick 1. percent response (surface receptor), % at 10 µM. Am2.2-beta2AR cells, FAP surface receptor; stronger effect = lower value. hit rate 25% among 1,100. shares compounds with B2AR ag. AID 540358, 2011;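 active means surface receptor percent response at or below 58%, roughly 3 SD from nonfluorescent compounds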
# FAP fluor counter = counter-screen for beta-2AR agonists: fluorescence in Am2.2 cells; shares compounds with B2AR ag; FAP fluorogen flow cytometry, fluorescence counterscreen; stronger effect = lower value; calls only at 10 µM; 1,100 tested, under 10 active;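 active means percent response below a set limit in fluorescence channel 1 and below 50% in channel 8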
# Active calls of the source: *; i = inactive; / = not tested or not shown.
SMILES,TLR9-MyD88 inh,B2AR ag,TLR4 MyD88 comp,NTR1 agonist,ABHD5-PLIN5 inh,NOD2 RIPK2 PPI,B2AR ag CP1,FAP fluor counter
CCC1CSC(Nc2ccc(C(=O)/C=C/c3ccc(OC)c(OC)c3)cc2)=N1 (centres undefined),3.6,12.1,0.0,6.2,16.6,2.0,/,/
CN1CCN(c2ncnc3c2ncn3[C@H]2CN(Cc3ccc(Cl)cc3)C[C@@H](CO)O2)CC1,/,/,/,/,13.5,-6.3,/,/
Cc1cc(S(=O)(=O)N2CCOCC2)ccc1OCC(=O)Nc1ccc(F)cc1,-10.2,2.8,/,-1.6,5.2,3.1,111.8,i
CC1=C(C(=O)N2CCCCCC2)CC(CC(=O)NC2CCCCC2)C(=O)N1Cc1ccc(F)cc1 (centres undefined),/,/,/,/,-10.6,-11.9,/,/
Cc1cc(C)c2sc(N(CCN(C)C)C(=O)c3c(F)cccc3F)nc2c1,4.7,-1.2,5.8,1.3,21.6,7.0,/,/
Cc1ccc(C(O)c2ncc(-c3cccc4ccccc34)[nH]2)c(C)c1 (centres undefined),/,/,/,/,-11.3,-0.3,/,/
O=C(CSc1nnc(-c2ccncc2)n1Cc1ccco1)N1c2ccccc2Sc2ccc(Cl)cc21,6.1,84.7*,-6.3,5.5,11.5,-4.8,6.7*,i
COc1ccc(Cn2nc(-c3ccccc3)c(N3CCCCC3)cc2=O)cc1,0.9,108.3*,1.7,2.7,7.6,1.7,37.7*,i
O=C(C(c1ccccc1)c1ccccc1)N1CCN(c2ccccn2)CC1,-6.6,113.3*,-16.8,2.6,-2.2,1.8,15.6*,i
O=C(Nc1ccc2oc(-c3ccc4ccccc4c3)nc2c1)c1ccc2c(c1)OCCO2,-4.9,42.9*,-11.8,4.2,2.0,-8.3,20.2*,i
O=[N+]([O-])c1c(Nc2ccc(O)cc2)cc(N2CCOCC2)c2nonc12,-8.9,-14.8,-1.6,1.1,0.5,-7.9,/,/
Cc1ccc(NC(=O)CCCn2c(=O)[nH]c3ccsc3c2=O)cc1,1.2,-3.8,/,-1.6,-0.4,-1.6,/,/
COc1ccc(-c2nn(-c3ccccc3)cc2C(=O)N2c3ccc(C)cc3C3CN(C)CCC32)cc1 (centres undefined),-20.2,70.5*,5.0,0.8,6.1,2.0,90.4,i
O=C1OC(c2ccccc2)(c2ccccc2)c2ccccc21,-10.7,56.5*,/,/,3.1,-7.5,65.9,i
O=C(COc1ccccc1)Nc1nc(-c2ccc(S(=O)(=O)N3CCOCC3)cc2)cs1,3.9,4.6,-4.3,4.0,-9.6,15.4,/,/
CN(C)CCCN(C(=O)c1ccc2c(c1)OCCO2)c1nc2cc3c(cc2s1)OCO3,-0.1,2.0,/,1.3,2.8,10.4,/,/
O=C(c1cc(-c2ccc(Cl)cc2)n(-c2cc(Cl)ccc2Cl)n1)N1CCOCC1,-0.7,61.6*,0.2,2.9,9.5,-15.8,129.3,i
COc1ccc(CC(Cc2ccc(OC)c(OC)c2)NC=O)cc1OC,2.5,/,/,/,4.5,-0.4,/,/
COc1cccc(C(C)(O)c2nc(-c3ccc(N(C)C)cc3)cs2)c1 (centres undefined),/,/,/,/,-5.3,-0.1,/,/
OC[C@@H]1CN(Cc2cccs2)C[C@H](n2cnc3c(NCc4ccc(F)cc4)ncnc32)O1,/,/,/,/,0.0,-1.1,/,/
Cc1ccc2c(c1)C1CN(C)CCC1N2C(=O)c1ccccc1NS(=O)(=O)c1cccc(C(F)(F)F)c1 (centres undefined),13.7,67.0*,-16.5,-0.8,14.9,-10.6,103.7,i
CCOC(=O)[C@]12CCC=C1N(Cc1ccco1)C(=O)[C@H](CC(=O)NCc1ccc(C)o1)C2,/,/,/,/,12.3,6.1,/,/
CN(C)S(=O)(=O)c1ccc2c(c1)C(CC(=O)O)OC2=O (centres undefined),3.4,48.7*,1.4,0.3,9.3,3.6,103.6,i
COc1ccc(Nc2cc(C(=O)NCCCN3CCN(C)CC3)c3ccccc3n2)cc1,-0.7,47.3*,-6.1,0.0,7.1,-4.3,85.8,i
CC1CCCC(C)N1C(=O)CN1C(=O)NC2(CCCCCC2)C1=O (centres undefined),-1.4,/,/,/,0.1,-2.4,/,/
SMILES,TLR9-MyD88 inh,B2AR ag,TLR4 MyD88 comp,NTR1 agonist,ABHD5-PLIN5 inh,NOD2 RIPK2 PPI,B2AR ag CP1,FAP fluor counter
CCN1C[C@@H]2[C@@H]3C(=O)N(Cc4ccccc4)C(=O)[C@@H]3[C@](C)(C1=O)N2C(=O)c1ccc(F)cc1,6.2,6.7,/,/,4.5,7.8,/,/
CC(C)NC(=O)C1(C)CN(S(C)(=O)=O)CC(=O)N1CC(F)(F)F (centres undefined),/,/,/,/,16.8,-12.9,/,/
CC(C)c1ccc(O)c(NC(=O)c2ncn[nH]2)c1,-3.0,9.3,6.7,-0.3,5.6,0.2,/,/
COc1cc(NC(=O)c2ccc3c(c2)OCO3)ccc1NC(=O)c1ccco1,-5.1,-0.6,0.9,-2.6,10.0,7.0,112.3,i
Cc1nc2ccc(-c3nc4cc(N)ccc4o3)cc2[nH]1,-7.1,42.7*,3.1,-1.2,-2.6,-2.7,117.8,i
COc1ccc(OCCNc2cc(N3CCCCC3)ccc2[N+](=O)[O-])cc1,-0.3,-0.2,-4.1,0.1,-3.2,-9.3,/,/
CC1(C(=O)NCc2ccccc2Br)CCN1Cc1csc2ccccc12 (centres undefined),/,/,/,/,1.1,4.8,/,/
O=C1c2ccccc2C(c2nnnn2-c2ccc3c(c2)OCCO3)N1CCCn1ccnc1 (centres undefined),/,/,/,/,-5.9,-4.7,/,/
Cc1cc(S(=O)(=O)N2CCOCC2)ccc1OCC(=O)Nc1ccc(F)cc1F,-11.1,1.4,/,-1.2,1.2,-15.3,105.4,i
Cc1cccc(-c2cnc(C(O)Cc3ccccc3)[nH]2)c1 (centres undefined),/,/,/,/,2.7,11.0,/,/
Cn1c(N)c(C(=O)CSc2ccc3c(c2)OCCO3)c(=O)n(C)c1=O,0.4,-0.4,-3.6,2.3,-3.6,4.4,/,/
O=C(COc1ccccc1Cl)Nc1cnn(Cc2ccccc2)c1,1.9,0.1,10.3,-1.0,-5.3,-4.4,/,/
COc1cccc(-c2nc(NCCN3CCOCC3)c3ccccc3n2)c1O,4.9,11.6,15.2,0.2,7.2,9.1,/,/
O=C1CC(c2ccccc2)(c2ccccc2)c2ccccc21,3.8,59.3*,/,/,-1.8,5.1,39.0*,i
CC(=O)Nc1ccc(-c2nnc(SCc3ccc(C)cc3)n2C)cc1,9.2,42.3*,-7.2,-0.2,0.9,-0.7,67.2,i
